Screens: PubChem, National Center for Advancing Translational Sciences (NCATS)
RORgamma inh = qHTS for inhibitors of ROR gamma transcriptional activity | Nuclear receptor ROR-gamma (Mus musculus), P51450 | Drosophila S2 Gal4-RORgamma UAS-luciferase reporter, 20 h | Potency, µM (highest dose often 53.6 µM), inactives show top-dose activity change, negative = inhibition, hits mostly inhibitors | 310,000 tested, 5.4% active | AID 2551, 2010; further: nearly all actives have a fitted effect of over 60% in size
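Stably transfected Drosophila Schneider cells are the test system, with ROR gamma fused to Gal4 and luciferase under UAS control; luminescence is read after 20 hr of 700 uM copper sulfate induction at ambient temperature.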
VP16 counter = VP16 counterscreen qHTS for inhibitors of ROR gamma transcriptional activity. Drosophila S2 Gal4-VP16 UAS-luciferase, luminescence, 20 h. Potency, µM (series often up to 53.6 µM), inactives show top-dose activity, negative = inhibition, actives largely listed as inhibitors. 310,000 tested, 3.5% active. AID 2546, 2010;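 further: Gal4-VP16 expression switched on by copper sulfate through the metallothionein promoter; nearly all actives have a fitted effect of over 50% in size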
TDP1 inh = qHTS Assay for Inhibitors of Tyrosyl-DNA Phosphodiesterase (TDP1). 350,000 tested, 0.28% active. Potency, µM (doses to about 130 µM), without a hit: at the highest dose activity change, negative = inhibition, most hits filed as inhibitors. recombinant TDP1, AlphaScreen DNA substrate cleavage; further: nearly all actives have a fitted effect of over 40% in size
Target sequence (Q9NUW8 whole entry, looked up): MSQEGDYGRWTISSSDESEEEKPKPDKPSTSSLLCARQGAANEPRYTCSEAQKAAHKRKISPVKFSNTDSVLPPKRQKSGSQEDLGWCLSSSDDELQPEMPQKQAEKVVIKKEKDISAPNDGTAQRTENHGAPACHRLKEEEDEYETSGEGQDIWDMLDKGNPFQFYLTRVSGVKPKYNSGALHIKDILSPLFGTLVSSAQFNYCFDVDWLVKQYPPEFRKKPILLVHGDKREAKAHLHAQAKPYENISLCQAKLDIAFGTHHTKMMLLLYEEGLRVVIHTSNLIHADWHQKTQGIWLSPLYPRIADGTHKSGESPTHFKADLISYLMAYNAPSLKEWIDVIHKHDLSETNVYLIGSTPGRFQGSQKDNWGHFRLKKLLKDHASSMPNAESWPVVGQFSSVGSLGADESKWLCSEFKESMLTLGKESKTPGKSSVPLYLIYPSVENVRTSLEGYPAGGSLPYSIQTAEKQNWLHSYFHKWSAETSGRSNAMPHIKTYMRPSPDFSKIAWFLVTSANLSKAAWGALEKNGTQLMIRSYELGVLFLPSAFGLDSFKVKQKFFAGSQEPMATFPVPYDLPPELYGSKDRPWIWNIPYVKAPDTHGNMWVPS
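Signal: AlphaScreen proximity between streptavidin donor and anti-FITC acceptor beads on intact substrate. Reaction: Tdp1 1 nM, substrate 15 nM final, 5 min RT after 15 min compound preincubation.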
TDP1 cell noCPT = qHTS for Inhibitors of human tyrosyl-DNA phosphodiesterase 1 (TDP1): qHTS in cells in absence of CPT | DT40 Tdp1-/- hTDP1 cells, no CPT, ATP luminescence, 48 h | Potency, µM (top dose mostly 46.2 µM), for the others: top-dose activity change, negative = growth inhibition, usual class: inhibitors | 420,000 tested, 15% active | AID 686978, 2013; further: nearly all actives have a fitted effect of over 55% in size
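Luminescent ATP content (CellTiter-Glo) served as the growth readout. Knockout chicken DT40 cells expressing human TDP1 were exposed to compounds without camptothecin for a minimum 48 hr at 37 °C.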
DT40 TDP1 CPT = qHTS for Inhibitors of human tyrosyl-DNA phosphodiesterase 1 (TDP1): qHTS in cells in presence of CPT; AID 686979, 2013; chicken DT40 Tdp1-/-;hTDP1 cells + 20 nM CPT, ATP luminescence, 48 h; Potency, µM (series often up to 46.2 µM), for the others: top-dose activity change, negative = growth inhibition, most hits filed as inhibitors; 420,000 tested, 12% active; further: nearly all actives have a fitted effect of over 55% in size
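Chicken DT40 Tdp1-/- cells stably complemented with human TDP1 were seeded at 400 cells/well in medium containing 20 nM camptothecin, exposed to pin-transferred compounds, and grown at 37 °C for at least 48 hr. Viability was read as ATP luminescence.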
Active calls of the source: *; u = inconclusive; x = no result given; [ ] = another dose, or the depositor's remark. Rows were chosen to be rich in hits. Some 19% of all compounds tested hit in one or more screens of this group. The call rests on the fitted dose curve; in most records, active means well fitted curve in the direction sought with a large enough effect; inconclusive means small, poorly fitted or top-dose-only effect, or another doubt; inactive means no such curve, though single readings can be large; an effect the other way counts as inactive or inconclusive. On the % scale 0 is the no-effect control and ±100 the full control effect; potency means the concentration at half of the fitted maximal effect.

SMILES | RORgamma inh | VP16 counter | TDP1 inh | TDP1 cell noCPT | DT40 TDP1 CPT
Cc1ccc(/C=C2/C(=N)N3N=C(CC(=O)N4CCCC4)SC3=NC2=O)o1 | u | -16% | -1% | u | u
COC(=O)c1c(N2C(=O)[C@H]3[C@@H](C2=O)[C@]2(C(=O)Nc4ccccc42)N2CCC[C@@H]32)sc(C)c1C | u | -3% | 8% | x | x
CCC(C(=O)NCc1ccccc1)n1c(CSCCOc2ccccc2)nc2ccccc21 (stereo not given) | x | x | x | u | 23µM*
CCOC(=O)Cc1c(-c2cccc(Cl)c2)nc2c3ccccc3ccn12 | x | x | x | 21µM* | u
O=S(=O)(Cc1c(F)cccc1Cl)c1ncn[nH]1 | -23% | 1% | -1% | 7% | -1%
CCN(CC)S(=O)(=O)c1ccc(OC)c(NC(=O)c2ccc(OC)c([N+](=O)[O-])c2)c1 | x | x | x | 1% | -5%
Cn1ncc(Cl)c1C(=O)NCc1ccc(Cl)cc1 | 42%[10 µM] | u | -2% | 8.2µM* | u
COC(=O)c1cc(-c2ccccc2)nc2nc(SC)[nH]c(=O)c12 | 26% | 3% | x | -17% | -24%
COc1ccc(CNc2ncnc3c2c(-c2ccccc2)cn3-c2cccc(C)c2)cc1 | x | x | 5% | u | u
O=C(c1cc(F)c(F)cc1Cl)N1CCOCC1 | -1% | -7% | 4% | -18% | -10%
CC(/C=N/NC(=O)c1n[nH]c2c1CCC2)=C\c1ccccc1 | -13% | -4% | 5% | 1.3µM* | 1.2µM*
O=C(NCCC1=CCCCC1)c1cc(-c2ccccn2)nc2ccccc12 | u | 8% | 1% | 9% | 8%
CN(Cc1cnc2nc(N)nc(N)c2n1)c1ccc(C(=O)NC(CCC(=O)O)C(=O)O)c2ccccc12 (stereo not given) | x | x | x | 0.052µM* | 0.092µM*
CCCc1nc(SC)ncc1C(=O)N1CCN(c2ccc(Cl)cc2)CC1 | x | x | 1% | 23µM* | u
O=C1NC(Cc2ccc(O)cc2)c2nc3cc(F)ccc3c(=O)n2-c2cc3ccccc3cc21 (stereo not given) | x | x | x | 7.3µM* | u
Cc1ccccc1C(=O)NC1CCSC1=O (stereo not given) | u | -2% | x | 3% | 1%
O=C(O)COCC(=O)Nc1ccc(-n2cnnn2)cc1 | -15% | 2% | 5% | -3% | -10%
COc1ccc(C(C)=O)cc1CSc1nnc(SCc2cc(C(C)=O)ccc2OC)s1 | -1% | 9% | x | u | u
C=CCN(C)CCCCCCOc1ccc(C(=O)c2ccc(Br)cc2)c(F)c1 | -17% | u | 9% | 5µM* | 5µM*
Nc1cc(N2CCCCC2)nc(N)[n+]1OS(=O)(=O)[O-] | x | x | 0% | 4%[92.5 µM] | -5%[92.5 µM]
CC1=C(C(=O)N2CCN(c3ccccc3)CC2)C2(CCCCC2)OC1=O | x | x | 7% | -27% | -24%
CCCCC1=CC2=CC(=O)C(C)(OC(=O)CC)C(=O)C2=CN1Cc1ccc2c(c1)OCO2 (stereo not given) | -2% | 0% | 4%[21 µM] | 15µM* | u
Cn1c(=O)c2c(-c3ccccc3)n(-c3cccc(O)c3)cc2n(C)c1=O | x | x | x | 9.2µM* | 18µM*
COc1ccc(C2CC(c3ccc(Br)cc3)=NN2C(=O)CN2CCCC2)cc1 (stereo not given) | 15% | 5% | -1% | 12µM* | u
NC(=O)CN1C(=O)C2C3CCC(C3)C2C1=O (stereo not given) | x | x | x | -8% | -5%
SMILES | RORgamma inh | VP16 counter | TDP1 inh | TDP1 cell noCPT | DT40 TDP1 CPT
COc1cc(/C=C/C(=O)OC(C)C(=O)Nc2ccc(Cl)cn2)ccc1OC(F)F (stereo not given) | x | x | 1% | 0% | 7%
COc1cc(-c2cc(-c3nnco3)c3ccccc3n2)cc(OC)c1OC | -9% | -4% | 5% | 7.3µM* | u
COc1ccc(NC(=S)N(CCN2CCOCC2)Cc2ccccc2F)cc1 | u | 7% | 0% | -6% | 0%
CC(=O)c1ccc(NC(=O)CC2Sc3ccccc3NC2=O)cc1 (stereo not given) | x | x | x | 13µM* | 12µM*
O=C(CC1CCCC1)N1CCN(S(=O)(=O)c2cccc(Br)c2)CC1 | x | x | x | u | 18µM*
Cc1ccc(-n2c(C)nc3c(cnn3-c3ccc(C)c(C)c3)c2=O)cc1C | u | -18% | 3% | 16µM* | 18µM*
CCCCOc1cccc(C(=O)NNC(=S)NC2CCCCC2)c1 | u | 4% | 10% | 16µM* | u
CC(=O)Nc1nc(C2COc3ccccc3O2)cs1 (stereo not given) | 13µM* | -1%[0.365 µM] | 3% | -6% | -23%
Cc1cc(SCC(=O)OC/C(O)=C(\C#N)c2nc3ccccc3[nH]2)c(C)cc1Br | 6.3µM* | 18µM* | 5% | u | u
C=CCSc1nc2ccccc2n1S(=O)(=O)c1ccc(C)cc1 | u | 2% | 4% | -27% | -11%
O=C(/C=C/c1ccc(Cl)cc1)Nc1nccs1 | 8.9µM* | -5% | -2% | u | -29%
CCN1C(Nc2ccccc2)=NC[C@@H]1CC(C)C | -6% | -4% | x | 10% | 1%
Cc1oc(-c2cccc3ccccc23)nc1CN1CCC[C@H]1CO | 7.1µM* | u | 5% | -25% | -24%
CC1(C)N=C(N)N=C(N)N1c1ccc(OCC(=O)Nc2ccccc2)c(Cl)c1 | x | x | x | 0.73µM* | 1.2µM*
COc1cccc(CNC2CCCC2)c1 | 5% | 0% | -11% | -10% | -16%
O=C(COC(=O)COc1ccc2ccccc2c1)NC1CCCc2ccccc21 (stereo not given) | -14% | 1% | 3% | -20% | 4%
Cc1ccc2[nH]cc(C(c3ccccc3)c3ccc(C)s3)c2c1 (stereo not given) | x | x | 9% | 18µM* | u
